The whole screen tested about 5,500 compounds, of which about 2,000 (36%) were called active. About 18% were inconclusive and are not listed. No stated cut-off is given here; in the data, active means normalized growth mostly below about 0.91 (no sharp cut-off); inconclusive means no clear call, values can overlap the other calls; inactive means mostly above about 0.92. This is one part of the list.
Test: chemical genetic growth profiling, strain panel (AID 1159580);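 further: tested at 20 µM; growth read once vehicle control cultures reached saturation at 30 °C; 1 = growth at the plate median or of vehicle wells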
Conditions: S. cerevisiae deletion strains, growth OD

Measured: normalized growth

O=C(O)CS
inactive: locus YHR030C, strain SLT2, stronger effect = lower value 1.05 | locus YHR079C, strain IRE1, stronger effect = lower value 1.02 | locus YJL095W, strain BCK1, stronger effect = lower value 1.04 | locus YJR066W, strain TOR1, stronger effect = lower value 0.941 | locus YLR113W, strain HOG1, stronger effect = lower value 1.07 | locus YNL183C, strain NPR1, stronger effect = lower value 1.02 | locus YOR231W, strain MKK1, stronger effect = lower value 1.08 | locus YPL256C, strain CLN2, stronger effect = lower value 1.05

Source: PubChem BioAssay AID1159580 (chemical genetic matrix, 2015)
